From PubChem BioAssay (NCATS)
Inconclusive results are not listed. Where a call stands in place of a potency, no number is given. Calls of active or inactive are those of the source. The call rests on the fitted dose curve; in most records, active means well fitted inhibition curve with a large enough effect; inconclusive means small, poorly fitted or top-dose-only effect; inactive means no such curve, though single readings can be large or run the other way. Where a SMILES comes first, the peptide text is derived from it. [ ]: non-standard residue; d: D form. ξ: configuration not given here. ξLac(3-iPr) = CC(C)CC(O)C(=O)O; NMeV = CN[CH](C(=O)O)C(C)C; βAla = NCCC(=O)O

Assay: Primary qHTS for inhibitors of nuclear receptor binding SET domain protein 2 (NSD2) in an RCH-ACV wild type WT cells (2C) (AID 1645877); further: nearly all actives have a fitted effect of over 70% in size
Conditions: RCH-ACV (leukaemia line) NSD2 WT (2C) viability, CellTiter-Glo, 72 h; series mostly up to 44.9 µM
Potency means the concentration at half of the fitted maximal effect.

Question: Which Potency does the source give for `O=C(O[C@H]1[C@@H]2C=CO[C@@H](O[C@@H]3O[C@H](CO)[C@@H](O)[C@H](O)[C@H]3O)[C@@H]2[C@@]2(CO)O[C@@H]12)c1ccccc1` here?
Answer: The Potency was “inactive”.

Question: For `C[C@H](C/C=C/C(C)(C)O)[C@H]1CC[C@@]2(C)[C@@H]3[C@@H](O[C@@H]4O[C@H](CO)[C@@H](O)[C@H](O)[C@H]4O)C=C4C(CC[C@H](O)C4(C)C)[C@]3(C=O)CC[C@]12C` (some centres not stated), which Potency is on record?
Answer: The Potency was “inactive”.

Question: Which Potency does the source give for `C[C@@H]1C(=O)O[C@H]2[C@H](O)C34[C@H]5C[C@@H](C(C)(C)C)C36[C@@H](OC(=O)[C@@H]6O)O[C@@]4(C(=O)O5)[C@@]12O` (some centres not stated) here?
Answer: Its Potency is “inactive”.

Question: With `C=C(C)C1CC[C@]2(C(=O)O)CC[C@]3(C(=O)O)[C@H](CCC4[C@@]5(C)CC[C@H](O)C(C)(C)C5CC[C@]43C)C12` (some centres not stated) as the molecule, how does the Potency read?
Answer: Its Potency is “inactive”.

Question: With `CCOc1cc(C)c(Cl)cc1S(=O)(=O)n1cnc2ccccc21` as the molecule, how does the Potency read?
Answer: The Potency was “inactive”.

Question: For `CC(O)CO[C@@H]1O[C@H](CO)[C@@H](O)[C@H](O)[C@H]1O` (some centres not stated), which Potency is on record?
Answer: Its Potency is “inactive”.

Question: For `CC1C=CC2CCCCC2C1CCC1CC(O)CC(=O)O1` (configuration not stated), which Potency is on record?
Answer: Its Potency is “inactive”.

Question: With `CC(C)CC1OC(=O)C2CCCN2C(=O)CCNC(=O)C(Cc2ccccc2)NC(=O)C(C(C)C)N(C)C(=O)C(C(C)C)N(C)C1=O` (configuration not stated) (cyclo([ξLac(3-iPr)][NMeV][NMeV]F[βAla]P); configuration not given here) as the molecule, how does the Potency read?
Answer: Its Potency is “inactive”.

Question: For `C[C@@]12C[C@]3(O)O[C@H](O1)[C@]1(COC(=O)c4ccccc4)[C@H]3C[C@@]12O[C@@H]1O[C@H](CO)[C@@H](O)[C@H](O)[C@H]1O`, which Potency is on record?
Answer: The Potency was “inactive”.

Question: With `O=C(O)/C=C/c1cc2c(cc1O[C@@H]1O[C@H](CO)[C@@H](O)[C@H](O)[C@H]1O)OCO2` as the molecule, how does the Potency read?
Answer: Its Potency is “inactive”.

Question: Which Potency does the source give for `COc1cc2c(cc1O)[C@H](c1ccc(O[C@@H]3O[C@H](CO)[C@@H](O)[C@H](O)[C@H]3O)c(OC)c1)[C@@H](CO)[C@](O)(CO)C2` here?
Answer: Its Potency is “inactive”.

Question: Which Potency does the source give for `CC(=O)C12OC(C)(C)OC1CC1C3CCC4=CC(=O)C=CC4(C)C3(F)C(O)CC12C` (configuration not stated) here?
Answer: The Potency was 6.5 nM (active).

Question: Which Potency does the source give for `C=C[C@@](C)(O)CC/C=C(\C)C(=O)O[C@@H]1[C@@H]2O[C@]2(C)[C@H]2[C@H](O[C@@H]3O[C@H](CO)[C@@H](O)[C@H](O)[C@H]3O)OC=C[C@@]12O` here?
Answer: Its Potency is “inactive”.

Question: With `C=CC1(C)C=C2CCC3C(C)(C)C(O[C@@H]4O[C@@H](CO)[C@H](O)[C@H]4O)CCC3(C)C2CC1O[C@@H]1O[C@H](C)[C@H](O)[C@H](O)[C@H]1O` (some centres not stated) as the molecule, how does the Potency read?
Answer: Its Potency is “inactive”.

Question: With `CC(=O)OC1C(OC(=O)c2ccccc2)C2C(C)(C)CC(=O)CC2(C)C23CCC(C)(C2)C(O)CC13` (configuration not stated) as the molecule, how does the Potency read?
Answer: The Potency was “inactive”.

Question: For `O=C(O)c1ccc(OC2OC(CO)C(O)C(O)C2O)cc1` (configuration not stated), which Potency is on record?
Answer: The Potency was “inactive”.

Question: Which outcome does the source give for `CC(C)=CCC/C(C)=C/CC/C(C)=C/COC1OC(COC2OCC(OC3OCC(O)C(O)C3O)C(O)C2O)C(O)C(OC2OC(C)C(OC3OC(C)C(OC4OCC(OC5OC(C)C(O)C(O)C5O)C(O)C4O)C(O)C3O)C(O)C2O)C1O` (configuration not stated) here?
Answer: The outcome was “inactive [at 9.23 µM]”.

Question: With `Nc1nc2c(c(=O)[nH]1)C[C@@H](CCc1ccc(C(=O)N[C@@H](CCC(=O)O)C(=O)O)cc1)CN2` as the molecule, how does the Potency read?
Answer: Its Potency is 9.2 nM (active).

Question: With `O=C(O)CC(=O)OC[C@H]1O[C@@H](Oc2ccc3c(c2)OC[C@H]2c4cc5c(cc4O[C@@H]32)OCO5)[C@H](O)[C@@H](O)[C@@H]1O` as the molecule, how does the Potency read?
Answer: The Potency was “inactive”.

Question: With `CC(O)CCC1C(CO[C@@H]2O[C@H](CO)[C@@H](O)[C@H](O)[C@H]2O)CC(O)CC1(C)C` (some centres not stated) as the molecule, how does the Potency read?
Answer: The Potency was “inactive”.

Question: Which Potency does the source give for `O=C1NC(=O)C(c2cn3c4c(cccc24)CCC3)C1c1c[nH]c2ccccc12` (configuration not stated) here?
Answer: Its Potency is 916 nM (active).

Question: For `C=C1[C@H](OC(C)=O)[C@H]2[C@@H](OC(C)=O)[C@](C)(OC(C)=O)C[C@]2(OC(C)=O)C(=O)[C@H](C)/C=C/C(C)(C)C(=O)[C@H](OC(=O)C(C)CC)[C@H]1OC(C)=O` (some centres not stated), which Potency is on record?
Answer: The Potency was “inactive”.

Question: Which Potency does the source give for `COC(=O)CC(O)CC(O)/C=C/c1c(C)ccc2c1C(O)CC(C)C2` (configuration not stated) here?
Answer: Its Potency is “inactive”.

Question: Which Potency does the source give for `COc1ccc(CN2C(=O)C(=O)c3cc(S(=O)(=O)N4CCC[C@H]4COc4cccnc4)ccc32)cc1` here?
Answer: The Potency was “inactive”.

Question: Which Potency does the source give for `C/C(=C\CCC(C)CCO)C(=O)O[C@@H]1[C@@H](O)[C@H](OC2OC=C(C(=O)O)C3CCC(C)(O)C23)O[C@H](CO)[C@H]1O` (some centres not stated) here?
Answer: Its Potency is “inactive”.

Question: With `N=c1nc2n(cc1F)C1OC(CO)C(O)C1O2` (configuration not stated) as the molecule, how does the Potency read?
Answer: The Potency was 18.3 nM (active).

Question: Which Potency does the source give for `CC1=C(C(=O)O)/C(=C\CO[C@@H]2O[C@H](CO)[C@@H](O)[C@H](O)[C@H]2O)C(OC(=O)/C=C\c2ccc(O)cc2)C1` (some centres not stated) here?
Answer: Its Potency is “inactive”.
